{"source": "PubChem BioAssay (NCI)", "note": "Compounds without any hit were thinned out: in the full panel of roughly 83,000, 20% have a hit.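 Cells were grown in 96-well plates and exposed to the test compound at a single concentration for 48 hours; results are reported as percent growth, with values below 10 considered active.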 Values without a mark were called inactive. The source made the active and inactive calls."}
{"tested_on": "SR leukemia", "test": "NCI-60 one-dose screen, 48 h (100 = growth as untreated, 0 = no growth, -100 = all killed)", "conditions": "10 µM unless noted", "experimental": "Growth inhibition of the SR human tumor cell line is measured as a screen for anti-cancer activity. Cells are grown in 96 well plates and exposed to the test compound for 48 hours. Compounds are tested at a single concentration, which is 10^-5 M for most compounds. The reported endpoint is percent growth (GI% or GIPRCNT), where numbers from 0 - 100% represent growth inhibition, and numbers from -100% - 0 represent cell death. For example, a value of 40 represents 60% growth inhibition. A value of 0 means no net growth occurred over the course of the experiment. A value of -40 indicates 40% of cells at the beginning of the experiment died by the end of the experiment. A value of -100 means all cells are dead at the end of the experiment.\nNCI-60 Human Tumor Cell Lines Screen was performed using the standard one-dose NCI protocol, which is described in more detail at https://dtp.cancer.gov/discovery_development/nci-60/default.htm.\nCompounds with GIPRCNT values below 10 were considered active. Activity score was based on GIPRCNT using the following formula: […]\nScore is 0 for GIPRCNT values of 100 or above, 50 for GIPRCNT values of 0, and 100 for GIPRCNT values of -100."}
{"molecule": "N=c1sc(Cc2cc(Cl)ccc2Cl)cn1CC(=O)c1ccccc1", "growth": "27.4%"}
{"molecule": "C=C1C(=O)O[C@H]2[C@H]1CC/C(COC(=O)c1cc3cc(F)ccc3[nH]1)=C\\CC[C@@]1(C)O[C@@H]21", "growth": "-5.71% (active)"}
{"molecule": "O=C(NCc1ccccc1O)c1cccc2ccccc12", "growth": "64.9%"}
{"molecule": "CCOC(=O)C/C(=N\\Nc1cc(=O)[nH]c2ccc(Cl)cc12)C(=O)OCC", "growth": "47%"}
{"molecule": "O=P(O)(O)OCC1OC(n2cnc3c(NCc4ccccc4)ncnc32)C(O)C1O", "note": "(stereo not given)", "growth": "41.7%"}
{"molecule": "COc1cc(C#Cc2ccc(=O)oc2C#Cc2ccccc2)cc(OC)c1OC", "growth": "3.75% (active)"}
{"molecule": "CC(C)=CC(=O)N[C@@H]1CC2CCC3C(CC[C@@]4(C)C3CC[C@@H]4C(C)N(C)C)[C@@]2(C)C[C@@H]1O", "note": "(stereo not given in full)", "growth": "-39.8% (active)"}
{"molecule": "CCOC(=O)Nc1nc2ccc(SCC(C)C)cc2s1", "growth": "12.5%"}
{"molecule": "CNC(=O)c1c(NC(=O)c2ccc(C(C)(C)C)cc2)sc2c(CN(C)C)c(O)ccc12", "growth": "3.65% (active)"}
{"molecule": "CCc1cccc(Sc2cc(C(=O)N3Cc4ccc(OCCN(C)C)cc4C3)ccc2O)c1", "growth": "19.9%"}
{"molecule": "CCC(CC)(N(CC(=O)O)CC(=O)O)C(CC)(CC)N(CC(=O)O)CC(=O)O", "growth": "93.7%"}
{"molecule": "CS(=O)(=O)Nc1cc(-c2ccc3ncnc(Nc4ccc5c(cnn5Cc5cccnc5)c4)c3c2)cnc1Cl", "growth": "21.5%"}
{"molecule": "Cc1ccc(C)n1/C=C/n1c(C)ccc1C", "growth": "122%"}
{"molecule": "N=C(N)SCc1cccc2c(CSC(=N)N)cccc12", "growth": "92.9%"}
{"molecule": "O=c1nc(Nc2nc3ccccc3s2)[nH]c(=O)c2ccccc12", "growth": "90.7%"}
{"molecule": "COc1ccc(Cl)cc1Nc1nc(C(F)(F)F)ccc1C(=O)N/N=C/c1ccccc1Cl", "growth": "-15.1% (active)"}
{"molecule": "COc1cc(/C=C/c2cc(/C=C/c3ccc(O)c(OC)c3)n(C(=O)Nc3ccc(F)cc3)n2)ccc1O", "growth": "2.53% (active)"}
{"molecule": "COC(=O)Cc1nc(C#N)c(N(C)C)o1", "growth": "94.9%"}
{"molecule": "CC(CN)[C@@H]1CC[C@]2(CO)CC[C@]3(C)[C@H](CC[C@@H]4[C@@]5(C)CCC(N)C(C)(C)[C@@H]5CC[C@]43C)[C@@H]12", "note": "(stereo not given in full)", "growth": "-46.4% (active)"}
{"molecule": "Cc1ccc(/C=C(\\C#N)C(=O)Nc2ncc(Cc3cc(Cl)ccc3Cl)s2)o1", "growth": "90.1%"}
{"molecule": "COc1ccc(C2C(C#N)=C(N)Oc3c2sc2c(Br)cccc32)cc1", "note": "(stereo not given)", "growth": "8.82% (active)"}
{"molecule": "CS(=O)(=O)Nc1cncc(-c2ccc3ncnc(Nc4ccc(F)c(Cl)c4)c3c2)c1", "growth": "23.3%"}
{"molecule": "COc1ccc(-c2cc(-c3cc(OC)c(OC)c(OC)c3)c(C#N)c(=O)n2CCCCCC(=O)NO)cc1", "growth": "78.2%"}
{"molecule": "N#C/C(=C\\c1ccc(Cl)cc1Cl)C(=O)Nc1ncc(Cc2ccc(Cl)c(Cl)c2)s1", "growth": "59.6%"}
{"molecule": "CC(=O)c1c(Nc2ccc(F)c(F)c2F)[nH]c2c(F)cc(F)cc2c1=O", "growth": "8.21% (active)"}
{"molecule": "CCSC1=CC(=O)c2ccccc2C1=O", "growth": "37.6%"}
{"molecule": "O=C(N/N=C/c1ccc(Cl)cc1Cl)c1ccc2nc(-c3ccc(Cl)cc3)[nH]c2c1", "growth": "-24.2% (active)"}
{"molecule": "CCN(CC)S(=O)(=O)c1ccc(S(=O)(=O)N2CCC[C@@H](C(=O)N3CCN(C(=O)OC(C)(C)C)CC3)C2)cc1", "growth": "31.7%"}
{"molecule": "Cc1ccc(-c2nc(C(Cl)Cl)nc3cc(C)nn23)cc1", "growth": "9.7% (active)"}
{"molecule": "COc1ccc(C2=C/C(=C\\c3ccc(Cl)cc3)C(=O)N2/N=C/c2ccc(Cl)cc2)cc1", "growth": "88.3%"}
{"molecule": "O=C1Nc2ccccc2/C1=C/c1cn(C[C@@H](O)Cn2c3ccccc3c(=O)c3ccccc32)c2ccccc12", "growth": "66.3%"}
{"molecule": "COc1ccc(C(O)c2cc3c(N)c(C(=O)Nc4cccc(Cl)c4)sc3nc2C)cc1", "note": "(stereo not given)", "growth": "13.2%"}
{"molecule": "COc1cc2c(c(OC)c1OC)C(=O)CC(c1cccc(NC(=O)c3ccccc3Br)c1)O2", "note": "(stereo not given)", "growth": "68.4%"}
{"molecule": "COc1ccc(/C=C/C(=O)c2ccc(Nc3nc(Nc4ccc(F)cc4)nc(Nc4ccc(Cl)cc4)n3)cc2)cc1", "growth": "-2.35% (active)"}
{"molecule": "COc1cc2ncnc(Nc3ccc(F)c(Cl)c3)c2cc1OCC(=O)N1CCN(c2ccc(F)cc2)CC1", "growth": "79%"}
{"molecule": "CCCCCn1sc(=O)n(Cc2ccc(CNC(=O)OCc3ccc4c(Cl)cc(Cl)c(O)c4n3)cc2)c1=O", "growth": "64.3%"}
{"molecule": "Cc1c2cnccc2c(C)c2c1c1cc(C3OCCCO3)ccc1n2C", "growth": "4.22% (active)"}
{"molecule": "CNC(=O)c1cc(Oc2ccc3nc(NC(=O)Nc4ccc(Cl)c(Cl)c4)sc3c2)ccn1", "growth": "15.4%"}
{"molecule": "Cc1nc2sc(C(=O)Nc3ccccc3)c(N)c2cc1C(=O)/C=C/c1ccccc1", "growth": "11.7%"}
{"molecule": "Cc1[nH]c(C(=O)Nc2ccc(C(N)=O)cc2NC(C)C)c(Cl)c1Cl", "growth": "103%"}
